# Assay results as given in PubChem BioAssay (NCI).
# About 79,000 compounds went through this panel and 15% of them were active in at least one assay; those are over-represented in the sample as a whole. A number with no mark means an inactive call. The source made the active and inactive calls. Rule as the data show it: active = growth inhibition above about 70%; inactive = the rest.
# Legend:
# [1] = NCI Yeast Anticancer Drug Screen. Data for the rad52 strain (AID 147);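 also: 0% = growth of vehicle-treated control cultures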; settings: S. cerevisiae rad52 mutant growth inhibition, hits give high values
# How it was run: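 Measured: yeast growth inhibition. System: strain with a defined DNA damage repair alteration. Reference: vehicle-treated control cultures.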
# [2] = NCI Yeast Anticancer Drug Screen. Data for the rad50EPP+ strain (AID 151);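 also: 0% = growth of vehicle-treated control cultures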; settings: S. cerevisiae rad50 mutant strain, hits give high values
# How it was run: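 One strain with a rad50 alteration (rad50EPP+) was compound-treated, its growth then compared to that of vehicle controls.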
# [3] = NCI Yeast Anticancer Drug Screen. Data for the mgt1 strain (AID 153); settings: S. cerevisiae mgt1 mutant growth inhibition, hits give high values
# How it was run: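 After exposure of the mgt1 yeast mutant to compound, growth was measured and reported as inhibition compared with vehicle controls.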
# [4] = NCI Yeast Anticancer Drug Screen. Data for the rad50 strain (AID 155);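 also: 0% = growth of vehicle-only cultures of the same strain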; settings: S. cerevisiae rad50 strain growth inhibition, hits give high values
# How it was run: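 Relative growth inhibition (compound vs vehicle) was measured in yeast with a defined repair-gene alteration.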
# [5] = NCI Yeast Anticancer Drug Screen. Data for the mec2-1 strain (AID 157); settings: S. cerevisiae mec2-1 strain, hits give high values
# How it was run: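 Test agents were screened against the mec2-1 yeast strain, with defined DNA repair or cell cycle alteration. Growth was scored as inhibition against vehicle-only controls.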
# [6] = NCI Yeast Anticancer Drug Screen. Data for the sgs1 mgt1 strain (AID 161);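 also: 0% = growth of cultures given vehicle only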; settings: S. cerevisiae sgs1 mgt1 strain, hits give high values
# How it was run: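 Inhibition of yeast growth, normalised to vehicle-treated controls, is reported for a strain bearing genetic alterations in DNA damage repair.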
# [7] = NCI Yeast Anticancer Drug Screen. Data for the CLN2oe strain (AID 163);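 also: 0% = growth of vehicle-only control cultures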; settings: S. cerevisiae CLN2oe strain, hits give high values
# How it was run: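 Here, growth inhibition in a cell-cycle-altered yeast strain after compound exposure was quantified against vehicle control growth.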
# [8] = NCI Yeast Anticancer Drug Screen. Data for the cln2 rad14 strain (AID 165);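 also: 0% = growth equal to vehicle treated cultures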; settings: S. cerevisiae cln2 rad14 strain, hits give high values
# How it was run: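 Growth of compound-exposed yeast (cln2 rad14 genotype) measured and expressed as inhibition relative to vehicle.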
# [9] = NCI Yeast Anticancer Drug Screen. Data for the bub3 strain (AID 167); settings: S. cerevisiae bub3 mutant strain, hits give high values
# How it was run: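 Screening used yeast with an engineered genetic alteration affecting cell cycle control. Compound-exposed cultures were compared with vehicle cultures, and reduced growth was taken as inhibition.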
# [10] = NCI Yeast Anticancer Drug Screen. Data for the wt2 strain (AID 169);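 also: 0% = growth of vehicle-treated yeast cultures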; settings: S. cerevisiae wt2 strain growth inhibition, hits give high values
# How it was run: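 Genetically defined yeast strains from a DNA-repair/cell-cycle panel were used. Compound-exposed yeast growth was measured, and the inhibition was calculated relative to vehicle treatment.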
# [11] = NCI Yeast Anticancer Drug Screen. Data for the mlh1 strain (AID 171);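 also: 0% = growth of vehicle-treated control cultures of the same strain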; settings: S. cerevisiae mlh1 strain growth inhibition, hits give high values
# How it was run: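 Here the genetically defined yeast mutant is grown with each compound, and the extent to which its growth falls below that of vehicle-exposed cells is reported.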
# [12] = NCI Yeast Anticancer Drug Screen. Data for the sgs1 strain (AID 173);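 also: 0% = growth of vehicle-only control cultures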; settings: S. cerevisiae sgs1 mutant, hits give high values
# How it was run: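 Relative growth inhibition, referenced to vehicle, was determined in a yeast strain with a defined alteration affecting DNA damage repair or cell cycle control after compound exposure.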
# [13] = NCI Yeast Anticancer Drug Screen. Data for the mlh1 rad18 strain (AID 175); settings: S. cerevisiae mlh1 rad18 strain growth inhibition, hits give high values
# How it was run: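 In this whole-cell yeast screen, a strain with altered DNA damage repair is challenged with compound, and its growth is measured against matched vehicle-treated controls.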
# [14] = NCI Yeast Anticancer Drug Screen. Data for the rad18 strain (AID 177); settings: S. cerevisiae rad18 mutant growth inhibition, hits give high values
# How it was run: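 Screen uses a yeast strain with a defined lesion in DNA damage repair; compound effect is read as loss of growth compared to untreated vehicle cultures.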
# [15] = NCI Yeast Anticancer Drug Screen. Data for the rad14 strain (AID 159);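 also: 0% = growth of vehicle-treated control cultures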; settings: S. cerevisiae rad14 strain growth inhibition, hits give high values
# How it was run: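 Screen for anticancer potential: a yeast strain altered in DNA damage repair is grown with compound, and reduced growth is quantified against vehicle controls.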
# [16] = NCI Yeast Anticancer Drug Screen. Data for the wt1 strain (AID 149);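 also: 0% = growth of vehicle-treated wt1 cultures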; settings: S. cerevisiae wt1 strain (SPY 50644) growth inhibition, hits give high values
# How it was run: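 Using yeast strain wt1, compound-induced growth inhibition was determined against vehicle-treated cultures.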
# [17] = at 5.0 µM (retest, dose inferred, filed as 0.5)
# [18] = at 50.0 µM (retest, dose inferred, filed as 5.0)
smiles,measurement,setting,value
C=C1CC(Cn2cc(Br)c(=O)[nH]c2=O)(c2ccc(-c3ccccc3)cc2)OC1=O (stereo unspecified),growth inhibition,[1]; at 1.2 µM,2%
same,growth inhibition,[1]; at 3.7 µM,13%
same,growth inhibition,[1]; at 11.0 µM,21%
same,growth inhibition,[1]; at 33.0 µM,41%
same,growth inhibition,[1]; at 100.0 µM,93% (active)
same,growth inhibition,[2]; at 1.2 µM,-4%
same,growth inhibition,[2]; at 3.7 µM,-5%
same,growth inhibition,[2]; at 11.0 µM,3%
same,growth inhibition,[2]; at 33.0 µM,9%
same,growth inhibition,[2]; at 100.0 µM,16%
same,growth inhibition,[3]; at 1.2 µM,0%
same,growth inhibition,[3]; at 3.7 µM,9%
same,growth inhibition,[3]; at 11.0 µM,29%
same,growth inhibition,[3]; at 33.0 µM,55%
same,growth inhibition,[3]; at 100.0 µM,94% (active)
same,growth inhibition,[4]; at 1.2 µM,3%
same,growth inhibition,[4]; at 3.7 µM,7%
same,growth inhibition,[4]; [17],8%
same,growth inhibition,[4]; at 11.0 µM,17%
same,growth inhibition,[4]; at 33.0 µM,36%
same,growth inhibition,[4]; [18],98% (active)
same,growth inhibition,[4]; at 50.0 µM,98.3% (active)
same,growth inhibition,[4]; at 100.0 µM,92% (active)
same,growth inhibition,[5]; at 1.2 µM,5%
same,growth inhibition,[5]; at 3.7 µM,15%
same,growth inhibition,[5]; [17],21%
same,growth inhibition,[5]; at 11.0 µM,40%
same,growth inhibition,[5]; at 33.0 µM,57%
same,growth inhibition,[5]; [18],98% (active)
same,growth inhibition,[5]; at 50.0 µM,98.4% (active)
same,growth inhibition,[5]; at 100.0 µM,93% (active)
same,growth inhibition,[6]; [17],30%
same,growth inhibition,[6]; [18],87% (active)
same,growth inhibition,[6]; at 50.0 µM,97.3% (active)
same,growth inhibition,[7]; at 1.2 µM,-2%
same,growth inhibition,[7]; at 3.7 µM,-5%
same,growth inhibition,[7]; at 11.0 µM,10%
same,growth inhibition,[7]; at 33.0 µM,21%
same,growth inhibition,[7]; at 100.0 µM,96% (active)
same,growth inhibition,[8]; [17],23%
same,growth inhibition,[8]; [18],99% (active)
same,growth inhibition,[8]; at 50.0 µM,97.8% (active)
same,growth inhibition,[9]; at 1.2 µM,-1%
same,growth inhibition,[9]; at 3.7 µM,1%
same,growth inhibition,[9]; [17],10%
same,growth inhibition,[9]; at 11.0 µM,25%
same,growth inhibition,[9]; at 33.0 µM,53%
same,growth inhibition,[9]; [18],99% (active)
same,growth inhibition,[9]; at 50.0 µM,98.2% (active)
same,growth inhibition,[9]; at 100.0 µM,92% (active)
same,growth inhibition,[10]; at 1.2 µM,2%
same,growth inhibition,[10]; at 3.7 µM,10%
same,growth inhibition,[10]; at 11.0 µM,16%
same,growth inhibition,[10]; at 33.0 µM,29%
same,growth inhibition,[10]; at 100.0 µM,92% (active)
same,growth inhibition,[11]; at 1.2 µM,2%
same,growth inhibition,[11]; at 3.7 µM,10%
same,growth inhibition,[11]; at 11.0 µM,28%
same,growth inhibition,[11]; at 33.0 µM,41%
same,growth inhibition,[11]; at 100.0 µM,94% (active)
same,growth inhibition,[12]; at 1.2 µM,8%
same,growth inhibition,[12]; at 3.7 µM,26%
same,growth inhibition,[12]; at 11.0 µM,37%
same,growth inhibition,[12]; at 33.0 µM,57%
same,growth inhibition,[12]; at 100.0 µM,93% (active)
same,growth inhibition,[13]; [17],68%
same,growth inhibition,[13]; [18],99% (active)
same,growth inhibition,[13]; at 50.0 µM,97.2% (active)
same,growth inhibition,[14]; at 1.2 µM,4%
same,growth inhibition,[14]; at 3.7 µM,10%
same,growth inhibition,[14]; at 11.0 µM,10%
same,growth inhibition,[14]; at 33.0 µM,43%
same,growth inhibition,[14]; at 100.0 µM,95% (active)
CCS(=O)(=O)c1ccc(/C=C/C=N/NC(=S)NCC(C)C)cc1,growth inhibition,[1]; at 1.2 µM,5%
same,growth inhibition,[1]; at 3.7 µM,3%
same,growth inhibition,[1]; at 11.0 µM,-1%
same,growth inhibition,[1]; at 33.0 µM,3%
same,growth inhibition,[1]; at 100.0 µM,1%
same,growth inhibition,[2]; at 1.2 µM,3%
same,growth inhibition,[2]; at 3.7 µM,5%
same,growth inhibition,[2]; at 11.0 µM,5%
same,growth inhibition,[2]; at 33.0 µM,6%
same,growth inhibition,[2]; at 100.0 µM,-9%
same,growth inhibition,[3]; at 1.2 µM,-2%
same,growth inhibition,[3]; at 3.7 µM,2%
same,growth inhibition,[3]; at 11.0 µM,-2%
same,growth inhibition,[3]; at 33.0 µM,5%
same,growth inhibition,[3]; at 100.0 µM,44%
same,growth inhibition,[4]; at 1.2 µM,6%
same,growth inhibition,[4]; at 3.7 µM,3%
same,growth inhibition,[4]; [17],5%
same,growth inhibition,[4]; at 11.0 µM,-4%
same,growth inhibition,[4]; at 33.0 µM,10%
same,growth inhibition,[4]; [18],-7%
same,growth inhibition,[4]; at 50.0 µM,0.25%
same,growth inhibition,[4]; at 100.0 µM,5%
same,growth inhibition,[5]; at 1.2 µM,0%
same,growth inhibition,[5]; at 3.7 µM,1%
same,growth inhibition,[5]; [17],-25%
same,growth inhibition,[5]; at 11.0 µM,2%
same,growth inhibition,[5]; at 33.0 µM,3%
same,growth inhibition,[5]; [18],-24%
same,growth inhibition,[5]; at 50.0 µM,4.2%
same,growth inhibition,[5]; at 100.0 µM,4%
same,growth inhibition,[15]; at 1.2 µM,4%
same,growth inhibition,[15]; at 3.7 µM,3%
same,growth inhibition,[15]; at 11.0 µM,0%
same,growth inhibition,[15]; at 33.0 µM,5%
same,growth inhibition,[15]; at 100.0 µM,3%
same,growth inhibition,[6]; [17],6%
same,growth inhibition,[6]; [18],62%
same,growth inhibition,[6]; at 50.0 µM,77% (active)
same,growth inhibition,[8]; [17],-7%
same,growth inhibition,[8]; [18],9%
same,growth inhibition,[8]; at 50.0 µM,-67.3%
same,growth inhibition,[9]; at 1.2 µM,3%
same,growth inhibition,[9]; at 3.7 µM,4%
same,growth inhibition,[9]; [17],-12%
same,growth inhibition,[9]; at 11.0 µM,0%
same,growth inhibition,[9]; at 33.0 µM,4%
same,growth inhibition,[9]; [18],50%
same,growth inhibition,[9]; at 50.0 µM,39.1%
same,growth inhibition,[9]; at 100.0 µM,8%
same,growth inhibition,[10]; at 1.2 µM,-8%
same,growth inhibition,[10]; at 3.7 µM,-5%
same,growth inhibition,[10]; at 11.0 µM,-17%
same,growth inhibition,[10]; at 33.0 µM,-5%
same,growth inhibition,[10]; at 100.0 µM,55%
same,growth inhibition,[11]; at 1.2 µM,4%
same,growth inhibition,[11]; at 3.7 µM,0%
same,growth inhibition,[11]; at 11.0 µM,-3%
same,growth inhibition,[11]; at 33.0 µM,13%
same,growth inhibition,[11]; at 100.0 µM,41%
same,growth inhibition,[12]; at 1.2 µM,-4%
same,growth inhibition,[12]; at 3.7 µM,1%
same,growth inhibition,[12]; at 11.0 µM,-24%
same,growth inhibition,[12]; at 33.0 µM,1%
same,growth inhibition,[12]; at 100.0 µM,48%
same,growth inhibition,[13]; [17],8%
same,growth inhibition,[13]; [18],43%
same,growth inhibition,[13]; at 50.0 µM,4%
CN(C)Cc1cc(N=Nc2ccc(Cl)cc2)cc(CN(C)C)c1O,growth inhibition,[16]; at 1.2 µM,5%
same,growth inhibition,[16]; at 3.7 µM,4%
same,growth inhibition,[16]; at 11.0 µM,8%
same,growth inhibition,[16]; at 33.0 µM,12%
same,growth inhibition,[16]; at 100.0 µM,63%
same,growth inhibition,[2]; at 1.2 µM,-3%
same,growth inhibition,[2]; at 3.7 µM,-1%
same,growth inhibition,[2]; at 11.0 µM,15%
same,growth inhibition,[2]; at 33.0 µM,43%
same,growth inhibition,[2]; at 100.0 µM,91% (active)
same,growth inhibition,[3]; at 1.2 µM,13%
same,growth inhibition,[3]; at 3.7 µM,12%
same,growth inhibition,[3]; at 11.0 µM,13%
same,growth inhibition,[3]; at 33.0 µM,26%
same,growth inhibition,[3]; at 100.0 µM,13%
same,growth inhibition,[4]; at 1.2 µM,9%
same,growth inhibition,[4]; at 3.7 µM,7%
same,growth inhibition,[4]; [17],-15%
same,growth inhibition,[4]; at 11.0 µM,8%
same,growth inhibition,[4]; at 33.0 µM,10%
same,growth inhibition,[4]; [18],73% (active)
same,growth inhibition,[4]; at 50.0 µM,56.8%
same,growth inhibition,[4]; at 100.0 µM,25%
same,growth inhibition,[5]; at 1.2 µM,15%
same,growth inhibition,[5]; at 3.7 µM,17%
same,growth inhibition,[5]; [17],-5%
same,growth inhibition,[5]; at 11.0 µM,16%
same,growth inhibition,[5]; at 33.0 µM,14%
same,growth inhibition,[5]; [18],47%
same,growth inhibition,[5]; at 50.0 µM,88.9% (active)
